Measured values from PubChem BioAssay AID1851 (National Center for Advancing Translational Sciences (NCATS), 2009).
Where “and” joins values, the source holds several entries; their conditions need not be identical. Equal values may be shown once. Among all 16,000 compounds or so, about 2,600 (16%) were called active. Inconclusive results (about 20%) are left out. Calls come from the whole dose curve; as a rule, active = well fitted curve in the direction sought with a large enough effect; inconclusive = small, poorly fitted or top-dose-only effect, or effect the other way; inactive = no such curve, though single readings can be large or run the other way. Only a sample is shown. Some structures have more than one record in an assay (separate samples or runs), and their calls can disagree.

target: Cytochrome P450 2D6 (Homo sapiens) (UniProt P10635); assay: Cytochrome panel assay with activity outcomes; details: recombinant CYP, pro-luciferin dealkylation, luminescence, p450-cyp2d6; series mostly up to 57.1 µM; activity, negative = inhibition: at the top concentration
% is set by controls: 0 for no effect and ±100 for the full control effect.

Chain of Cytochrome P450 2D6 (Homo sapiens) (P10635 whole entry, looked up): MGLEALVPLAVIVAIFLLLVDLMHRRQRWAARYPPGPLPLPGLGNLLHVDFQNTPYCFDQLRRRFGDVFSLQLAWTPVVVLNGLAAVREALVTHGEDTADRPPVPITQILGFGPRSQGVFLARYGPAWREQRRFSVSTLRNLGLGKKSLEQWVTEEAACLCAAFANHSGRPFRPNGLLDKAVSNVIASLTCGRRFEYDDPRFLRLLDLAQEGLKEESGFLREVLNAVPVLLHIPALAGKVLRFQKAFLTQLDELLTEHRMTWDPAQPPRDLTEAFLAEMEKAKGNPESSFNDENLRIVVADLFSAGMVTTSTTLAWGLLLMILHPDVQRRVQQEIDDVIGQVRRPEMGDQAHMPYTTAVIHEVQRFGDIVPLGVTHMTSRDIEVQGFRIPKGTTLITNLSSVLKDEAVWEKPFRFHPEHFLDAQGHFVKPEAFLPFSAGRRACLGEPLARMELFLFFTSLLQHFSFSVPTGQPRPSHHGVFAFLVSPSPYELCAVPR

Structure (SMILES)	activity, negative = inhibition	AC50
CN1CC[C@@]2(CCCN(C(=O)c3cccc(F)c3)C2)C1	-10.5% (inactive)	–
COc1ccc(NC(=O)N2CCCC3(CCN(C(=O)c4c(C)noc4C)CC3)C2)cc1	–	10 µM (active)
CN(CCC#N)C(=O)c1ccc(CNS(=O)(=O)c2ccc(F)cc2)cc1	–	28.2 µM (active)
O=S(=O)(c1ccccc1)N1CCC2(CCCN(c3ccccn3)C2)CC1	–	12.6 µM (active)
COc1ncc2nc(-c3cc(F)cc(F)c3)c(=O)n(C3CC3)c2n1	-14.2% (inactive)	–
O=C(c1cnccn1)N1CCC[C@@]2(CCN(c3ncccn3)C2)C1	-0.687% (inactive)	–
N#CCCn1c(=O)c(CCc2ccccc2)nc2cnc(Oc3ccccc3)nc21	-1.17% (inactive)	–
COC(=O)C1=C(NC(=O)c2cccs2)CCS1	12.9% (inactive)	–
CC(C)COC[C@H](CN(Cc1ccccc1)c1ccccc1)N1CCCC1	–	inactive and 15.8 nM (active)
Cc1sc(=NC(=O)c2ccco2)n(C)c1-c1ccc(F)cc1	8.56% (inactive)	–
O=C(Nc1ccc(-c2csc(-c3ccccc3)n2)cc1)c1ccccc1Cl	19.1% (inactive)	–
Clc1ccc(Cn2c(CN3CCCC3)nc3ccccc32)cc1	–	1.26 µM (active) and 794 nM (active)
CCn1c(CC(=O)Nc2ccc(C)cc2)nnc1SCC(=O)Nc1nc(C)cs1	-7.36% (inactive)	–
c1cc(NNc2cccc(-c3nn[nH]n3)c2)cc(-c2nn[nH]n2)c1	16.4% [at 11.4 µM] (inactive)	–
COc1ccc(OC)c(S(=O)(=O)N2CCC(C(=O)Nc3ccc(C)c(C)c3)CC2)c1	-12.1% (inactive)	–
CC(C)C(NC(=O)C12CC3CC(CC(C3)C1)C2)C(=O)NC1=NCCS1 (stereo not given)	-10.7% (inactive)	–
Cn1c(=O)c2[nH]c(CCC(=O)O)nc2n(C)c1=O	-4.99% [at 11.4 µM] (inactive)	–
CCCCSc1nnc(-c2ccc(C)cc2)n1C	-29.4% (inactive)	–
O=C(O)CSc1cc(-c2ccccc2)nc2ccccc12	3.96% [at 11.4 µM] (inactive)	–
CN(C(=O)CCCOc1ccc2[nH]c(=O)ccc2c1)C1CCCCC1	-4.66% (inactive)	–
C[C@@](N)(C(=O)O)c1ccc(P(=O)(O)O)cc1	8.72% (inactive)	–
CC(=O)OC[C@@H]1O[C@H](C/C=N\O[C@@H]2O[C@H](COC(C)=O)[C@@H](OC(C)=O)[C@H](OC(C)=O)[C@H]2OC(C)=O)C=C[C@@H]1OC(C)=O	–	3.98 µM (active)
Cc1cccc(Cc2c(C)nc3nc(SCC(=O)NCc4ccco4)nn3c2C)c1	-28.1% (inactive)	–
COc1cc(CNCCN2CCOCC2)ccc1OCc1ccccc1Cl	–	11.2 µM (active)
CC/C=C\CC[C@H](OC(=O)c1ccc(Br)cc1)C1=CCCCC1=O	-1.66% [at 11.4 µM] (inactive)	–
O=c1c(-c2ccccc2)nc2cnc(N3CCNCC3)nc2n1Cc1ccc(F)cc1	-15.7% (inactive)	–
Oc1ccccc1-c1cc(-c2ccccc2)no1	-29.9% (inactive)	–
Cc1ccc(CS(=O)(=O)CCC(=O)NCCCOC(C)C)cc1	10.1% (inactive)	–
NNC(=O)CNc1cccc(Br)c1	-9.21% [at 11.4 µM] (inactive)	–
CCC(=O)N1CCn2c1nc1ccccc12	3.08% (inactive)	–
